Consider three compounds from PubChem BioAssay (EPA / NIEHS).

“And” between values parts separate entries of the source, which are not always exact repeats. Identical values can stand only once. The source made the active and inactive calls. The calls were made as follows: active = hit-call score of the fitted dose curve at least 0.9, where 1 is the maximum; inactive = score below 0.9.

One experiment can be described thus: CCTE_Shafer_MEA_dev_per_network_spike_spike_number_mean: CCTE's Neural Network Formation Assay for Mean Number of Spikes in a Network Spike, Shafer Lab (AID 2284053).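 As to AC50: fitted as decrease in spikes per network spike relative to DMSO.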 In a few lines: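 First, rat cortical cells (1.5 x 10^5/well) were seeded onto MEA wells; second, dosing began at plating and was refreshed on DIV 5 and 9; finally, network-spike spike counts across DIV 5–12 were summarized as AUC.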
As for `CC[C@H](C)C(=O)O[C@H]1CCC=C2C=C[C@H](C)[C@H](CC[C@@H]3C[C@@H](O)CC(=O)O3)[C@H]21`, the concentration at half-maximal activity (AC50) (as a rule, the concentration at which the activity in the assay is half-maximal) was 940 nM (active) and 915 nM (active).

Take `C[C@@H]1C[C@H]2[C@@H]3CCC4=CC(=O)C=C[C@]4(C)[C@@]3(F)[C@@H](O)C[C@]2(C)[C@@]1(O)C(=O)CO`: the compound was called inactive.

As to `[Cl-].[Cl-].[NH2-].[NH2-].[Pt+4]`, the call was inactive.

Another experiment is described as follows: CCTE_Shafer_MEA_dev_per_network_spike_spike_percent: CCTE's Neural Network Formation Assay for Percent of Spikes in a Network Spike, Shafer Lab (AID 2284054). In a few lines:
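Rat primary cortical cultures, 1.5 x 10^5 cells/well on MEA. Continuous compound exposure d0–12, medium/compound renewed DIV 5, 9. Network-spike spike % (0.05 s peak window), AUC over 4 recordings, DMSO baseline.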
Turning to `CC[C@H](C)C(=O)O[C@H]1CCC=C2C=C[C@H](C)[C@H](CC[C@@H]3C[C@@H](O)CC(=O)O3)[C@H]21`, the AC50 was 277 nM (active) and 554 nM (active).

`C[C@@H]1C[C@H]2[C@@H]3CCC4=CC(=O)C=C[C@]4(C)[C@@]3(F)[C@@H](O)C[C@]2(C)[C@@]1(O)C(=O)CO`: the outcome was inactive.

As for `[Cl-].[Cl-].[NH2-].[NH2-].[Pt+4]`, the compound was called inactive.
